Out of some 10,000 compounds screened, about 320 (3.2%) were called active. This is one part of a sample in which actives are shown more often than they occur. Values without a mark were called inactive. No stated cut-off is given here; in the data, active means CPE inhibition mostly above about 9.1% (no sharp cut-off); inactive means mostly below about 7.2%.

The nature of this test: Dengue virus cytopathic effect inhibitors, cell-based, CPE readout, HTS (AID 540333). The conditions noted are these: Dengue virus CPE inhibition in host cells, at 20 µM; hits give high values.
Turning to `O=C(c1cnn(C(=O)c2ccccc2)c1)c1ccccc1O`, the CPE inhibition was 2.51%.

Turning to `O=C(NNS(=O)(=O)c1ccc2ccccc2c1)NC1CCCCC1`, the CPE inhibition entry is “inactive”.

For `Cc1nn(C)c(C(=O)NCc2ccc(Cl)cc2)c1Cl`, the CPE inhibition is 0.24%.

`CCOC(=O)C(=CNc1ccc(NC2=NCC(C)S2)cc1)C(=O)OCC` (centres undefined): the CPE inhibition is 10.9% (active).

Turning to `O=C(N/N=C\c1ccc(-c2ccccc2[N+](=O)[O-])o1)C1COc2ccccc2O1` (centres undefined), the CPE inhibition was 0.26%.

Turning to `O=C(Nc1cccc(Cl)c1)c1ccc(F)c(S(=O)(=O)NCc2ccc3c(c2)OCO3)c1`, the CPE inhibition was 5.79%.

As to `O=C(CNc1cccc(C(F)(F)F)c1)N/N=C/c1cccc(Br)c1`, the CPE inhibition is 9% (active).

Take `O=C1c2cccc(OCC(=O)N3CCCc4ccccc43)c2CCN1Cc1ccccc1`: the CPE inhibition result is “inactive”.

`Cc1nn(-c2ccccc2)c(Cl)c1/C=N/NC(=O)c1cccnc1`: the CPE inhibition is 4.37%.

For the compound `Cc1ccc(C(=O)c2ccccc2C(=O)OCC(=O)NCCc2ccccc2)cc1`, the CPE inhibition is 1.41%.

For the compound `CC1=CN2C(=N)/C(=C/c3ccc(Sc4ccc(C)cc4)o3)C(=O)N=C2S1`, the CPE inhibition is 9.52%.

For the compound `CCCCn1c(N)c(NCCC)c(=O)[nH]c1=O`, the CPE inhibition result is “inactive”.

`O=C(C[n+]1cc(-c2ccc(F)cc2)n2c1CCC2)Nc1nc(-c2ccccc2)cs1`: the CPE inhibition was 0.55%.

On to `COC(=O)c1sccc1N/N=C/c1cccc(OC)c1O`, for which the CPE inhibition was 2.21%.

As for `Cc1ccc(NC(=O)C(c2ccc(Cl)cc2Cl)N2CCCC2)cc1` (centres undefined), the CPE inhibition was 11.5% (active).

Regarding `Cc1cc(NC(=O)/C=C/c2ccc(Cl)cc2)no1`, the CPE inhibition entry was “inactive”.

In the case of `Cc1ccc(NCc2nc3ccccc3n2CCOc2ccccc2)cc1`, the CPE inhibition is 14.9% (active).

Turning to `CCOC(=O)c1sc(N/N=C/c2ccccc2)nc1C`, the CPE inhibition was 0.925%.

For the compound `COc1ccc(NC(=S)N2CCN(C(c3ccccc3)c3ccccc3)CC2)cc1OC`, the CPE inhibition was 2.59%.

As to `Cc1cccc(C(O)(C(=O)NNc2ccc3ccccc3n2)c2cccc(C)c2)c1`, the CPE inhibition entry is “inactive”.

`C=CCC(C(=O)Oc1c(C(C)(C)C)cc(C)cc1C(C)(C)C)c1ccccc1` (centres undefined): the CPE inhibition was 12.5% (active).

Turning to `COc1ccc(NC(=O)CCC(=O)OCc2ccc(Br)cc2)cc1`, the CPE inhibition was 0.265%.

Turning to `Cc1cc(C)cc(NC(=S)NCc2cccs2)c1`, the CPE inhibition is 1.1%.

In the case of `COC(=O)NNC(=O)COc1ccc2ccccc2c1Br`, the CPE inhibition entry was “inactive”.

On to `COc1ccc(-c2nn(-c3ccccc3)cc2/C=C(\C#N)S(=O)(=O)c2ccccc2)cc1OC`, for which the CPE inhibition was 0.055%.

`COc1ccc(Nc2nc(-c3cccc([N+](=O)[O-])c3)nc3ccccc23)c(OC)c1`: the CPE inhibition was 0.465%.

For the compound `CCOC(=O)C1=C(C)NC(=O)C1CC(=O)O` (centres undefined), the CPE inhibition result is “inactive”.

For `O=C(COc1ccc(Br)cc1Cl)NC1CCCCC1`, the CPE inhibition was 0.99%.

As for `O=C(CSc1nc2ccccc2s1)Nc1ccc(Cl)c(S(=O)(=O)N2CCOCC2)c1`, the CPE inhibition was 0.03%.

For `CN(CC(=O)Nc1ccccc1Cl)C(=O)CSc1nc2ccccc2s1`, the CPE inhibition entry is “inactive”.

On to `CC(Sc1nnc(NCc2ccccc2)s1)C(=O)Nc1ccc2c(c1)C(=O)c1ccccc1C2=O` (centres undefined), for which the CPE inhibition was 4.04%.

On to `Cc1ccc(C(=O)Nc2nnc(SCC(=O)N3CCCc4ccccc43)s2)cc1`, for which the CPE inhibition is 0.06%.

In the case of `Cc1ccc(-n2c(SCC(=O)Nc3ncc(Cl)cc3Cl)nc3ccccc32)cc1`, the CPE inhibition is 14.9% (active).

For `COc1ccc(NC(=S)N(CCN(C)C)C(C)c2ccco2)cc1` (centres undefined), the CPE inhibition is 1.96%.

In the case of `CC(C)CC(COCc1ccc(Cl)cc1)N1CCN(C(=O)c2ccc(C(F)(F)F)cc2)CCC1=O` (centres undefined), the CPE inhibition is 12.7% (active).

For the compound `O=C(COC(=O)/C(=C/c1cccs1)c1cccs1)NC(c1ccccc1)c1ccccc1`, the CPE inhibition is 17.2% (active).

In the case of `CCOC(=O)/C=C/[C@H]1CC(c2ccccc2)(c2ccccc2)CO1`, the CPE inhibition is 0.15%.

On to `CN(C)c1ccc(P(=O)(Nc2ccccc2)N2CCOCC2)c(NC(=O)c2cccs2)c1` (centres undefined), for which the CPE inhibition is 2.15%.

In the case of `CCCOP(=O)(c1ccc(N(C)C)cc1)C(Nc1ccccc1)c1ccc(N(C)C)cc1` (centres undefined), the CPE inhibition was 0.64%.

With `CC1CCCN(c2ccc(C(=O)NCc3ccc4c(c3)OCO4)cc2[N+](=O)[O-])C1` (centres undefined), the CPE inhibition was 0.66%.

Consider `CCC(C)c1ccccc1NC(=O)COC(=O)c1ccc2[nH]c3c(c2c1)CCCC3` (centres undefined), for which the CPE inhibition is 25.9% (active).

For `CCOc1ccc(S(=O)(=O)N2CCN(C(=S)NCc3ccco3)CC2)cc1`, the CPE inhibition is 0.65%.

In the case of `COc1cccc(C(C)NC(=O)c2c(F)cccc2Cl)c1` (centres undefined), the CPE inhibition was 0.965%.

Consider `CC(NC(=O)/C(C#N)=C/c1cn(-c2ccccc2)nc1-c1ccc(F)cc1)c1ccccc1` (centres undefined), for which the CPE inhibition was 8.04% (active).

As to `CCN1C(=O)[C@H]2[C@@H](c3ccc(C)cc3)N3C(=O)N(c4ccc(OC)cc4)C(=O)[C@@]3(CC)[C@H]2C1=O`, the CPE inhibition was 0.62%.

For the compound `O=c1c2ccccc2sc2ccc(Cl)cc12`, the CPE inhibition was 0.48%.

As to `COc1ccc(CN2C(=O)/C(=C/c3ccncc3)SC2=S)cc1`, the CPE inhibition entry was “inactive”.

In the case of `Cc1ccc(S(=O)(=O)NNC(=S)NC(=O)c2ccc([N+](=O)[O-])cc2)cc1`, the CPE inhibition entry is “inactive”.

On to `CC1=CC(C)(C)N(C(=O)CSc2nnc(N)s2)c2ccccc21`, for which the CPE inhibition was 0.04%.

As for `O=C(OC(c1ccccc1)c1nccc2ccccc12)c1cc([N+](=O)[O-])cc([N+](=O)[O-])c1` (centres undefined), the CPE inhibition was 0.39%.

Regarding `O=[N+]([O-])c1cccc(/C=N/Nc2nc(NCc3ccccc3)nc(N3CCOCC3)n2)c1`, the CPE inhibition was 1.39%.

For the compound `C/C(=N\NC(=O)COc1ccc(C(C)(C)C)cc1)c1ccc(-n2ccnc2)cc1`, the CPE inhibition was 10.2% (active).

`Cc1c(Cl)cccc1NC(=O)COC(=O)c1c2c(nc3ccccc13)CCN(Cc1ccccc1)C2`: the CPE inhibition was 0.23%.

On to `CCOC(=O)c1cccc(C2=CC(=O)C[C@H](c3ccc(OC)cc3)C2)c1`, for which the CPE inhibition is 11.8% (active).

For the compound `Nn1cnc2c(c1=O)C1(CCCCC1)Cc1ccccc1-2`, the CPE inhibition is 0.27%.

Take `O=C(Oc1cccc(/C=N/Nc2nc(Nc3ccccc3)nc(N3CCOCC3)n2)c1)c1ccco1`: the CPE inhibition entry was “inactive”.

Regarding `COc1cccc(NC(=O)CN2C(=O)C(c3ccc(C)cc3)=NC23CCCCCC3)c1`, the CPE inhibition is 3.59%.

In the case of `O=C(Cn1c(COc2ccc(Cl)cc2)nc2ccccc21)NCC(F)(F)F`, the CPE inhibition entry was “inactive”.

Turning to `Cc1ccc(NC(=O)C(OC(=O)c2ccc(NC(N)=O)cc2)c2ccccc2)cc1Cl` (centres undefined), the CPE inhibition is 15.2% (active).

As to `CC(C)C[C@@]12C(=O)N(c3cccc(F)c3)C(=O)N1[C@H](c1ccc(Br)cc1)[C@@H]1C(=O)N(C(C)(C)C)C(=O)[C@@H]12`, the CPE inhibition is 52.3% (active).

For `Cn1c2ccccc2c(=O)c2c(=O)n(C3CCCCCC3)c(C3CCCCC3)nc21`, the CPE inhibition result is “inactive”.

Turning to `O=C(Nc1cccc(Cl)c1)Nc1cc(S(=O)(=O)N2CCOCC2)ccc1N1CCCC1`, the CPE inhibition is 8.49%.

As for `COc1ccc(NC(=O)CCC(=O)c2cccs2)cc1S(=O)(=O)Nc1ccc(Cl)cc1`, the CPE inhibition was 0.325%.

`O=C1S/C(=C/c2ccccc2)C(=O)N1CC(O)Cn1c2ccccc2c2ccccc21` (centres undefined): the CPE inhibition is 16.2% (active).

In the case of `O=C(Nc1ccc(F)cc1)C(c1ccccc1)N1CCN(S(=O)(=O)c2ccc3ccccc3c2)CC1` (centres undefined), the CPE inhibition was 2%.

Take `Fc1ccc2nc(Nc3nc4cc5c(cc4s3)OCCO5)sc2c1`: the CPE inhibition is 9.35% (active).

Take `COc1cccc(CN(C(=O)Cc2c[nH]c3ccccc23)C(C(=O)NC2CCCCC2)c2ccc(C)o2)c1` (centres undefined): the CPE inhibition is 3.12%.

Consider `O=C(CN1C(=O)/C(=C\C=C\c2ccccc2)SC1=S)Nc1ccc(F)cc1`, for which the CPE inhibition is 1.02%.

Turning to `C=CCNC(=O)c1onc(CSc2ccccc2)c1C(=O)NCC=C`, the CPE inhibition is 0.535%.

Regarding `C=CCn1c(SCc2ccc(C(=O)Nc3nccs3)cc2)nnc1-c1ccc(C)c(Cl)c1`, the CPE inhibition was 0.44%.

Take `Cc1ccc(S(=O)(=O)c2nnn3c2nc(Nc2cccc(C)c2)c2ccccc23)cc1`: the CPE inhibition result was “inactive”.

In the case of `Cn1c(SCC(=O)N2c3ccccc3CCc3ccccc32)nnc1-c1ccc(O)cc1`, the CPE inhibition result was “inactive”.

`O=C(N/N=C/c1ccc(-c2ccccc2[N+](=O)[O-])o1)[C@H]1C[C@@H]1c1ccccc1`: the CPE inhibition entry was “inactive”.

Take `Cc1ccc(C)c(S(=O)(=O)Nc2nc(C)c(C(=O)Nc3ccccc3)s2)c1`: the CPE inhibition entry was “inactive”.

Turning to `CCOCCCNC(=O)/C(C#N)=C/c1ccc(-c2ccc(S(=O)(=O)N3CCOCC3)cc2)o1`, the CPE inhibition is 0.33%.

In the case of `COc1cccc(-c2ncc3ccccc3c2COC(=O)c2ccc(C(F)(F)F)cc2)c1`, the CPE inhibition is 0.77%.

On to `CCOc1ccc(Br)cc1CNCCN1CCOCC1`, for which the CPE inhibition entry was “inactive”.

As to `CCOC(=O)CN1C(=O)N[C@@H](c2ccco2)C(C(C)=O)=C1C`, the CPE inhibition was 1.53%.

Take `CCN(CC)c1ccc(/C=N/NC(=O)c2ccco2)cc1`: the CPE inhibition is 1.16%.

Consider `O=C(CSc1nnc(-c2ccncc2)o1)NCc1ccccc1Cl`, for which the CPE inhibition entry is “inactive”.

With `Cc1cccc(Oc2nc3ccccn3c(=O)c2/C=C(\C#N)C(=O)NC2CCS(=O)(=O)C2)c1` (centres undefined), the CPE inhibition was 1.43%.

Take `O=C(CNC(=O)C1CCCCC1)Nc1cc(Cl)ccc1Cl`: the CPE inhibition result was “inactive”.

With `CC(C)(C)OC(=O)CNC(=O)c1[nH]cnc1C(=O)NC1CCN(C(=O)OC(C)(C)C)CC1`, the CPE inhibition result is “inactive”.

As to `COc1ccc(N(C(=O)CS(=O)CC(=O)Nc2ccc(F)cc2)C(C(=O)NC2CCCCC2)c2cccs2)cc1` (centres undefined), the CPE inhibition was 0.1%.

`CC(C)c1nc(C#N)c(N2CCOCC2)o1`: the CPE inhibition entry is “inactive”.

With `O=C(N/N=C/c1cc(Cl)cc([N+](=O)[O-])c1O)NC12CC3CC(CC(C3)C1)C2`, the CPE inhibition was 15.6% (active).

Regarding `CC(C)(C)c1ccc(-c2ccc3c(c2)S(=O)(=O)c2ccccc2C3=O)cc1`, the CPE inhibition was 2.16%.

`COc1ccc(C(=O)N[C@H](C(=O)Nc2nc3c(s2)CCCC3)C(C)C)cc1`: the CPE inhibition was 18.9% (active).

Turning to `O=C(O)CCC(=O)OCc1c(-c2ccccc2)ncc2ccccc12`, the CPE inhibition is 1.18%.
